The first assay concerns the target TMED9. Kind of assay: pooled miR-30 sensor sort-seq; sequence = guide strand. The following applies: shRNA.
As for TCAGTAACTAAGACTCTGCAGG, the sensor-assay potency score (higher = more potent) was -0.549. Same read-out and setting: the value for TTGAGGTGCCGCATCTGCCAGA was -0.928. Still for that read-out and setting: the result for TTCACCTCCACAAACATGCCAA reads -0.184; that for TGGGAAGTGAAAGTGAACCTGC, 0.118; that for TATGACCATGGTCTCGTCCGGG, -0.321. On the same count and under the same terms, the value for TTGTCATACAGCTGCGTCCGGT was -1.2; that for TTGGAGTGAAGACAGATCTGGT was -0.176; that for TAACACTGTGATTCTGAGGTGC was 0.27. Regarding TTTCTGGATCTGCTCCACTTGT, the sensor-assay potency score (higher = more potent) was -1.3. Regarding ATGACCATGGTCTCGTCCGGGA, the sensor-assay potency score (higher = more potent) is -0.96. Same read-out and setting: the value for TTTAGCAGCAATTTCTGCATAG was -0.576.

For the sequence TGTCTTTAGCAGCAATTTCTGC, the sensor-assay potency score (higher = more potent) is -1.06.

Another assay concerns the target TMEFF2. The assay is described as above. The following applies: shRNA.
For the sequence TAGATCTCTTGTCTTATTCTTT, the sensor-assay potency score (higher = more potent) was -0.31. The same measure, in the same setting: the value for TTGTTGTATTGTCTGAACTGTA was -0.51.

Take TAGAATGCTCACACTTCCCATG: the sensor-assay potency score (higher = more potent) was -0.607. Still for that read-out and setting: the result for TAGCATTCTCTGCATAATCTGT reads -0.543; that for TACAGGACCGGGAACAACGTAT, -0.637; that for TTTTTTCACAGTGTTGTCCAGT, -0.255.

As to TTAAGACATACTGAAATCGTAC, the sensor-assay potency score (higher = more potent) is -0.191. With TATAGAACACTGTAGTCCTTTT, the sensor-assay potency score (higher = more potent) is -0.956. On the same count and under the same terms, the result for TTGTCTGAACTGTAGTGCCCTG reads -0.73; that for TAGAACACTGTAGTCCTTTTTT, -1.55; that for TCAATATTACACACACACCAGA, -1.06.
Note: reference of the scale not given here.
